Screening data from PubChem BioAssay.
PRMT1 inh: PRMT1 methyltransferase inhibitors, primary screen, biochemical, fluorescence polarization. 370,000 tested, 1.3% active. inhibition, % at 2.79 µM. recombinant PRMT1, activity-based probe fluorescence polarization;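 active = inhibition above about 21% made by adding two undisclosed values, limit read from the data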
TLR4-MyD88 BLA: inhibitors of TLR4-MyD88 association in cells, primary screen, cell-based, HeLa CL3-4, BLA complementation, FRET ratio; HeLa CL3-4 TLR4/MyD88 BLA complementation; inhibition, % at 8.4 µM; 200,000 tested, 0.18% active; AID 861, 2007; in the data active = inhibition above about 25%;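 note: 0% = vehicle and 100% = reference inhibitor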
rCAG binder: binders of r(CAG) RNA repeats, primary screen, biochemical, fluorescence | inhibition, % at 3 µM | r(CAG) RNA repeat, TO-PRO-1 dye displacement fluorescence | AID 651821, 2012 | 370,000 tested, 1.3% active;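 active = inhibition above the plate cutoff, the mean of all test compounds on that plate plus 3 SD, cut at about 35% in these data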;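 note: 0% = DMSO alone and 100% = 100 µM mitoxantrone as full dye displacement; higher means more dye released from RNA so lower well fluorescence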
TLR9-MyD88 inh: inhibitors of TLR9-MyD88 association in cells, primary screen, cell-based, CHO, BLA complementation, fluorescence; CCF4 FRET ratio; 340,000 tested, 0.21% active; AID 504734, 2011; inhibition, % at 4.98 µM; Toll-like receptor 9 (Homo sapiens) + Myeloid differentiation primary response protein …;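 active = inhibition above the mean over all tested compounds plus 3 SD, cut at about 21% in these data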;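 note: 0% = DMSO only wells and 100% = clavulanate BLA inhibitor control wells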
NOD2-RIPK2 inh: NOD2-RIPK2 binding disruptors in cells, primary screen, fluorescence, CHO cells, BLA complementation. inhibition, % at 4.98 µM. Receptor-interacting serine/threonine-protein kinase 2 (Homo sapiens), O43353. CCF4 ratio. 360,000 tested, 0.38% active; in the data active = inhibition above about 21%;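 note: 0% = vehicle only and 100% = reference blocker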
Target sequence (O43353 whole entry, looked up): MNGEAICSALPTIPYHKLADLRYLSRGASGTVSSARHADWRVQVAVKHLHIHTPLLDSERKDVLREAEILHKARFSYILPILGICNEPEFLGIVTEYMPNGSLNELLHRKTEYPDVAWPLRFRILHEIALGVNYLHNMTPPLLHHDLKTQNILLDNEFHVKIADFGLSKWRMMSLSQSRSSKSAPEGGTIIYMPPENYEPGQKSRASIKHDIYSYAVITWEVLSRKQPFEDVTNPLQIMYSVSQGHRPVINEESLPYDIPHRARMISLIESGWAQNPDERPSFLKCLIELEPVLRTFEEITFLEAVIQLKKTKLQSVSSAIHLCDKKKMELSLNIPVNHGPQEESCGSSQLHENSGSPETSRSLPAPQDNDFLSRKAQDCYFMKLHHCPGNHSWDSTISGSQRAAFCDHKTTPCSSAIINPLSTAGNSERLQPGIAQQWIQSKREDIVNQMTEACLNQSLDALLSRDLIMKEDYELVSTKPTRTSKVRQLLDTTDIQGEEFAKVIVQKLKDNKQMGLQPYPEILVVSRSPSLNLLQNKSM
ABHD5-PLIN5 inh: ABHD5-PLIN5 interaction inhibitors, primary screen, cell lysate, split luciferase complementation, luminescence | Perilipin-5 (Homo sapiens) + 1-acylglycerol-3-phosphate O-acyltransferase ABHD5 (Homo … | Split G. princeps luciferase complementation, 4 h | inhibition, % at 4 µM | 360,000 tested, 0.78% active | AID 602281, 2012;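 active = inhibition above the mean inhibition across every tested compound plus 3 SD, cut at about 22% in these data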;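 note: 0% = DMSO only wells and the 100% control is not disclosed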
rCAG bind conf: small molecules binding CAG repeat RNA – biochemical, fluorescence, confirmation; shares compounds with rCAG binder; r(CAG) RNA repeat, TO-PRO-1 dye displacement fluorescence; inhibition, % at 3 µM; 4,300 tested, 70% active; AID 652065, 2013;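 active = inhibition above a per-plate cutoff, the mean inhibition of sample wells plus 3 SD, cut at about 35% in these data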;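 note: loss of TO-PRO-1 fluorescence as compound displaces dye from 1x1 AA loop RNA; 0% = DMSO only wells and 100% = 100 µM mitoxantrone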
DNA CAG counter: displacement of TO-PRO-1 from CAG DNA duplex, counter-screen for rCAG RNA repeat binder project, biochemical, fluorescence, TO-PRO-1 dye, d(CAG) DNA oligo; 4,300 tested, 94% active; d(CAG) DNA oligo TO-PRO-1 dye displacement; shares compounds with rCAG binder; inhibition, % at 3 µM; AID 652068, 2013;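 active = inhibition above its plate's cutoff, the mean test-well inhibition plus 3 SD, cut at about 4.8% in these data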;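 note: 0% = DNA dye mix with DMSO and 100% = 100 µM mitoxantrone; hits displace the dye from DNA and so lower well fluorescence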
dCAG dye DR: inhibitors of DNA CAG/GTC TO-PRO-1 complex, dose response, counter-screen for rCAG RNA repeat binder project, biochemical, fluorescence, TO-PRO-1 dye; shares compounds with rCAG binder; DNA CAG/GTC duplex TO-PRO-1 dye displacement fluorescence; IC50, µM; 250 tested, 20% active; AID 686960, 2013; in the data active = IC50 below about 10 µM
Active calls of the source: *. Shown are actives, neighbours in structure and some others; about 3.3% of the full set was active somewhere.

For CCC(Oc1ccc(C)cc1)C(=O)Nc1ccc(S(=O)(=O)Nc2nccs2)cc1 (centres undefined) the results were PRMT1 inh -4, rCAG binder 53*, TLR9-MyD88 inh 5, NOD2-RIPK2 inh 2, ABHD5-PLIN5 inh -7, rCAG bind conf 33 and DNA CAG counter 8.8*.
Screening COc1ccc(/C=C/C(=O)OCC(=O)NC2CCCCC2C)c(OC)c1 (centres undefined) returned PRMT1 inh -3, rCAG binder 0, TLR9-MyD88 inh -1, NOD2-RIPK2 inh 4 and ABHD5-PLIN5 inh 0.
`COc1cc(NS(=O)(=O)c2ccc(Nc3nc(-c4ccccc4)cs3)cc2)nc(OC)n1` gave PRMT1 inh 0, TLR4-MyD88 BLA 4, rCAG binder 87*, TLR9-MyD88 inh -1, NOD2-RIPK2 inh -5, ABHD5-PLIN5 inh 0, rCAG bind conf 83* and DNA CAG counter 54*.
Screening CCN=C(NC#N)SCc1c(F)cccc1Cl returned PRMT1 inh 1, TLR4-MyD88 BLA -15, rCAG binder 1, TLR9-MyD88 inh -5, NOD2-RIPK2 inh -13 and ABHD5-PLIN5 inh -3.
For COc1cc2ccccc2cc1C(=O)NC(=S)Nc1cccc(C(=O)O)c1 the results were PRMT1 inh 0, TLR4-MyD88 BLA 1, rCAG binder 39*, NOD2-RIPK2 inh -11, ABHD5-PLIN5 inh 0, rCAG bind conf 69* and DNA CAG counter 34*.
For COc1ccc(C(=O)/C=C/C(=O)N(Cc2ccc3c(c2)OCO3)C(C(=O)NC2CCCCC2)c2ccncc2)c(O)c1 (centres undefined) the results were PRMT1 inh 1, TLR4-MyD88 BLA 2, rCAG binder 1, TLR9-MyD88 inh -15, NOD2-RIPK2 inh -8 and ABHD5-PLIN5 inh 3.
`Cc1cccc(OC(=O)Nc2ccc(C(=O)O)c(O)c2)c1` gave PRMT1 inh 7, rCAG binder 2, TLR9-MyD88 inh -5, NOD2-RIPK2 inh 1 and ABHD5-PLIN5 inh -1.
CCCOc1ccc(C2C3=C(Nc4nc(N)[nH]c(=O)c42)c2ccccc2C3=O)cc1 (centres undefined) was read as PRMT1 inh 4, rCAG binder 71*, TLR9-MyD88 inh -12, NOD2-RIPK2 inh -4, ABHD5-PLIN5 inh 0, rCAG bind conf 57* and DNA CAG counter 37*.
Screening COc1ccc([C@@H]2CC=C(C(=O)O)[C@H](c3ccc(C)cc3)N2S(=O)(=O)c2ccc(C)cc2)cc1OC returned PRMT1 inh 6, rCAG binder 40*, TLR9-MyD88 inh -7, NOD2-RIPK2 inh -6, ABHD5-PLIN5 inh 6, rCAG bind conf 36* and DNA CAG counter 7.8*.
O=C(C[C@@H]1C/C=C\C[C@@H](Cc2ccc(F)cc2)C(=O)OCCNC1=O)N[C@H](CO)Cc1ccccc1 was read as PRMT1 inh 1, rCAG binder -7, TLR9-MyD88 inh -5, NOD2-RIPK2 inh -10 and ABHD5-PLIN5 inh -4.
`O=C(N/N=C1/CC2CCC1C2)c1cc2ccccc2cc1O` (centres undefined) gave PRMT1 inh 0, rCAG binder 51*, TLR9-MyD88 inh -4, NOD2-RIPK2 inh -1, ABHD5-PLIN5 inh -9, rCAG bind conf 9 and DNA CAG counter 4.
Screening Cc1c(CCC(=O)O)c(=O)oc2cc(OCc3ccccc3Br)ccc12 returned PRMT1 inh 11, rCAG binder 56*, TLR9-MyD88 inh 3, NOD2-RIPK2 inh -6, ABHD5-PLIN5 inh -3, rCAG bind conf 43* and DNA CAG counter 8.8*.
`NC(COCc1ccccc1)c1csc(NC(=O)Nc2cccc(Cl)c2)n1` (centres undefined) gave PRMT1 inh -2, rCAG binder 48*, NOD2-RIPK2 inh 14, ABHD5-PLIN5 inh -4, rCAG bind conf 24 and DNA CAG counter 5.5*.
CCOc1ccc2nc(NC(=O)Cc3cccs3)sc2c1 was read as TLR4-MyD88 BLA -2, TLR9-MyD88 inh -5, NOD2-RIPK2 inh 10 and ABHD5-PLIN5 inh 3.
Screening Cc1ccc(S(=O)(=O)Nc2nc(C)c(C(=O)NN)s2)cc1 returned PRMT1 inh 3, rCAG binder 58*, TLR9-MyD88 inh -5, NOD2-RIPK2 inh -6, ABHD5-PLIN5 inh -2, rCAG bind conf 11 and DNA CAG counter 3.
`CCOc1cc(/C=C/c2ccc3cccc([N+](=O)[O-])c3n2)cc(Cl)c1O` gave PRMT1 inh -4, TLR4-MyD88 BLA 4, rCAG binder 41*, TLR9-MyD88 inh -64, NOD2-RIPK2 inh -4, ABHD5-PLIN5 inh 3, rCAG bind conf 33 and DNA CAG counter 13*.
Screening O=C1N/C(=N/S(=O)(=O)Cc2ccccc2)S/C1=C/c1ccc2c(c1)OCO2 returned PRMT1 inh -1, rCAG binder 66*, TLR9-MyD88 inh 4, NOD2-RIPK2 inh -11, ABHD5-PLIN5 inh 17, rCAG bind conf 56* and DNA CAG counter 19*.
`CCOc1ccc(N(CC(=O)Nc2ccc(CC)cc2)S(=O)(=O)c2c(C)[nH]c(=O)[nH]c2=O)cc1` gave PRMT1 inh 2, rCAG binder 34, TLR9-MyD88 inh -6, NOD2-RIPK2 inh 3 and ABHD5-PLIN5 inh -3.
`Cc1cc2oc(C(=O)Nc3ccc(S(=O)(=O)Nc4nccs4)cc3)cc(=O)c2cc1Cl` gave PRMT1 inh 2, TLR4-MyD88 BLA -2, rCAG binder 77*, TLR9-MyD88 inh 5, NOD2-RIPK2 inh 1, ABHD5-PLIN5 inh 5, rCAG bind conf 87* and DNA CAG counter 48*.
